Laboratory results from PubChem BioAssay AID2158 (National Center for Advancing Translational Sciences (NCATS), 2009).
Where “and” joins values, the source holds several entries; their conditions need not be identical. Equal values may be shown once. Results filed as inconclusive are left out. Calls of active or inactive are those of the source. The call rests on the fitted dose curve; in most records, active means well fitted inhibition curve with a large enough effect; inconclusive means small, poorly fitted or top-dose-only effect; inactive means no such curve, though single readings can be large or run the other way.

target: Cruzipain (Trypanosoma cruzi) (UniProt P25779); experiment: Confirmation qHTS Assay for Inhibitors of Cruzain; conditions: purified cruzain, Z-FR-AMC fluorescence, 0.01% Triton; further: nearly all actives have a fitted effect of over 40% in size;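 on Activity change, negative = inhibition: plate controls were uninhibited enzyme control for no effect and buffer wells lacking enzyme for full effect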
Sequence (P25779 123-467 limits assumed): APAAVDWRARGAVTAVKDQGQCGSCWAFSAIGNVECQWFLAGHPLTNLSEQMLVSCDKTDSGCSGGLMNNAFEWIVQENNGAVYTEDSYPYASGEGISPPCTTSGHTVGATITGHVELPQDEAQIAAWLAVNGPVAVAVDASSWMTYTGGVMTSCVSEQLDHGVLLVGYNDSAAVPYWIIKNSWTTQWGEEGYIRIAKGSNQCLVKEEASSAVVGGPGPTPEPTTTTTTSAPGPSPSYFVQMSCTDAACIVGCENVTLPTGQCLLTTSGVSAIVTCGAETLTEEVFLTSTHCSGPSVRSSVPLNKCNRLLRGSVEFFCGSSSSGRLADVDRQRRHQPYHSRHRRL
How it was run: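 Reaction progress from the 60 s rise in AMC fluorescence (ex 360, em 450 nm) after adding 2 uM Z-FR-AMC. Before this, 1.5 nM cruzain sat 15 min at room temperature with compound in pH 5.5 acetate buffer with 5 mM DTT and 0.01% Triton X-100.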
Potency means the concentration at half of the fitted maximal effect.

Potency, active:
O=C(CNC(=O)c1ccccc1)OCC(=O)c1ccc2ccccc2c1 15.8 µM
CC(C)(C)c1ccc(Nc2nc(C#N)nc(NC3CCCC3)n2)cc1 3.55 µM
O=C(COC(=O)CNC(=O)C1CCCCC1)NC1CC1 15.8 µM
N#Cc1nc(Nc2ccc(Br)cc2)nc(NC2CCCC2)n1 0.501 µM
CC(C)CNc1nc(C#N)nc(Nc2ccccc2)n1 0.891 µM
Cc1cc(C)cc(OCCn2c(CCNC(=O)C3CCCCC3)nc3ccccc32)c1 631 nM and 2.24 µM
O=C(CNC(=O)c1ccccc1)OCC(=O)c1ccccc1 15.8 µM
CCn1nc(-c2ccccc2C)nc2c(=O)n(C)c(=O)nc1-2 0.631 µM
O=C1/C(=C/c2ccco2)CCc2ccccc21 2.51 µM
COc1ccc(/C=C/C(=O)Nc2ccc(-n3nncc3-c3ccccc3)cc2)cc1OC 14.1 µM
CCn1cnc2c(Nc3cccc(Cl)c3)nc(C#N)nc21 0.0141 µM
O=C(CNC(=O)C1CCCCC1)OCC(=O)c1ccc(F)cc1 2.51 µM
N#Cc1nc(Nc2ccccc2)nc(NC2CCCC2)n1 0.708 µM
Cc1ccc(C(=O)NCC(=O)OCC(=O)c2ccc3ccccc3c2)cc1 12.6 µM
CC(C)NC(=O)COC(=O)CNC(=O)C1CCCCC1 14.1 µM
CSCC[C@H](NC(=O)COc1ccc(Cl)cc1Cl)c1nc2ccccc2[nH]1 2.82 µM
CNc1oc(/C=C/c2cc(OC)c(OC)c(OC)c2)nc1C#N 15.8 µM
N#Cc1nc(Nc2cccc(Br)c2)nc(NC2CCCC2)n1 0.1 µM
O=C(COC(=O)CNC(=O)c1ccccc1)Nc1ccccc1Cl 11.2 µM
O=C(CNC(=O)C1CCCCC1)OC(C(=O)c1ccccc1)c1ccccc1 (centres undefined) 1.26 µM
COc1cc(NC(=O)C(OC(=O)CNC(=O)c2ccccc2)c2ccccc2)cc(OC)c1 (centres undefined) 25.1 µM
CN(c1ccccc1)c1nc(C#N)nc(N2CCOCC2)n1 1.26 µM

Activity change, negative = inhibition, inactive:
Nc1ccc2c(c1)C(=O)C(=O)c1ccccc1-2 -54.3%
CCn1cnc2c(Nc3cc(F)cc(F)c3)nc(C(=O)COc3c(F)c(F)cc(F)c3F)nc21 -8.99%
O=C(Cc1nnc(-c2cc3ccccc3[nH]2)o1)Nc1cc(C(F)(F)F)ccc1Cl -3.28%
N#Cc1c(NC(=O)CSc2ncnc3c2cnn3-c2ccccc2Cl)sc2c1CCCC2 -1.46%
COc1ccc(-c2nc(C#N)c(NCCCN3CCOCC3)o2)cc1 -29.3%
Cc1cccc(C(=O)NC2CCN(C#N)CC2)c1 -3.52% and 7.39%
Cc1ccc2[nH]c(=O)c(CN(Cc3ccccc3)Cc3nnnn3Cc3ccccc3)cc2c1 -15.4%
COC(=O)CCC(C)C1CCC2C3CC[C@H]4CC(O)CC[C@@]4(C)C3CC(O)[C@]12C (some centres undefined) -8.27%
O=[S+]([O-])(/C=C/c1nc(Nc2cc(F)cc(F)c2)c2ncn(CC(F)F)c2n1)c1ccccc1 -11.8%
Cc1ccc(OCCCn2c(CCCNC(=O)C3CCCCC3)nc3ccccc32)cc1 -20.3%
O=C(CNC(=O)c1ccccc1)NCC(=O)OCC(=O)c1cccc2ccccc12 -13.9%
Cc1ccc(C(=O)NC2CCN(C#N)CC2)cc1 -5.84%
N#CN1CCC(N[S+](=O)([O-])c2cccc(F)c2)CC1 -1.96%
Cc1cc(NC(=O)Cc2cccs2)no1 -19.2%
Cc1ccccc1OCC(=O)NCC(=O)OCC(=O)c1ccc(-c2ccccc2)cc1 -15.9%
COc1ccccc1CCNC(=O)CNC(=O)c1ccc2ccccc2c1 -7.19%
O=C(Cn1cc(CNCc2ccccc2)nn1)Nc1cc(C(F)(F)F)ccc1Cl 3.4%
